Reference: PubChem BioAssay (NCATS)
Records with an inconclusive call do not appear. Activity calls are given as the source filed them. Unless noted, the call rests on the fitted dose curve; in most records, active means well fitted curve in the direction sought with a large enough effect; inconclusive means small, poorly fitted or top-dose-only effect, or another doubt; inactive means no such curve, though single readings can be large; an effect the other way counts as inactive or inconclusive.

How the values were obtained:
[1] = molecular target: Cytochrome P450 1A2 (Homo sapiens) (UniProt P05177); assay: p450-cyp1a2 (AID 410; calls by dose curve; further: potency means the concentration at half of the fitted maximal effect;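 on activity change, negative = inhibition: -100% = full effect of reference inhibitor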)
Cytochrome P450 1A2 (Homo sapiens), sequence (P05177 whole entry, looked up): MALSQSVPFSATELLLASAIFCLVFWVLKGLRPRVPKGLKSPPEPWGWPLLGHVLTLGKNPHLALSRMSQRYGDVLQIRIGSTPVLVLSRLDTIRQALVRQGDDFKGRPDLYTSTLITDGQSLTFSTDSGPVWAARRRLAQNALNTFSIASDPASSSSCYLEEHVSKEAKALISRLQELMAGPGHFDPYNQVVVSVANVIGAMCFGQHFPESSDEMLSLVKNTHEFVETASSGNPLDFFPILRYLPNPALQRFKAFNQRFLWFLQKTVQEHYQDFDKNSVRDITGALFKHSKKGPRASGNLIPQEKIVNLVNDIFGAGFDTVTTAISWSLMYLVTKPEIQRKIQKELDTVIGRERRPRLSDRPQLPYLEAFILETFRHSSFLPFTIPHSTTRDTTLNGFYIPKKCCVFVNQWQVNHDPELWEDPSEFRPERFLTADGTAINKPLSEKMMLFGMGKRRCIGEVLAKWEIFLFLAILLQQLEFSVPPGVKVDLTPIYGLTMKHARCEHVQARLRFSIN
How it was run: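 Luminescent readout of luciferin formed from Luciferin-ME by human CYP1A2; data normalized against complete inhibition by 57 uM furafylline. Enzyme 20nM, substrate 100uM at Km, 100mM KPO4 buffer, 60 min reaction at room temperature.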

[2] = molecular target: Glucocorticoid receptor (Homo sapiens) (UniProt P04150); assay: GR-GFP Redistribution (AID 450;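 active means compounds whose dose series gives a full or clear partial fitted curve of increased nuclear translocation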; further: potency means the concentration at half of the fitted maximal effect); details: U2OS GR-GFP nuclear translocation, laser cytometry, 2 h
Glucocorticoid receptor (Homo sapiens), sequence (P04150 whole entry, looked up, the tested form may be a part): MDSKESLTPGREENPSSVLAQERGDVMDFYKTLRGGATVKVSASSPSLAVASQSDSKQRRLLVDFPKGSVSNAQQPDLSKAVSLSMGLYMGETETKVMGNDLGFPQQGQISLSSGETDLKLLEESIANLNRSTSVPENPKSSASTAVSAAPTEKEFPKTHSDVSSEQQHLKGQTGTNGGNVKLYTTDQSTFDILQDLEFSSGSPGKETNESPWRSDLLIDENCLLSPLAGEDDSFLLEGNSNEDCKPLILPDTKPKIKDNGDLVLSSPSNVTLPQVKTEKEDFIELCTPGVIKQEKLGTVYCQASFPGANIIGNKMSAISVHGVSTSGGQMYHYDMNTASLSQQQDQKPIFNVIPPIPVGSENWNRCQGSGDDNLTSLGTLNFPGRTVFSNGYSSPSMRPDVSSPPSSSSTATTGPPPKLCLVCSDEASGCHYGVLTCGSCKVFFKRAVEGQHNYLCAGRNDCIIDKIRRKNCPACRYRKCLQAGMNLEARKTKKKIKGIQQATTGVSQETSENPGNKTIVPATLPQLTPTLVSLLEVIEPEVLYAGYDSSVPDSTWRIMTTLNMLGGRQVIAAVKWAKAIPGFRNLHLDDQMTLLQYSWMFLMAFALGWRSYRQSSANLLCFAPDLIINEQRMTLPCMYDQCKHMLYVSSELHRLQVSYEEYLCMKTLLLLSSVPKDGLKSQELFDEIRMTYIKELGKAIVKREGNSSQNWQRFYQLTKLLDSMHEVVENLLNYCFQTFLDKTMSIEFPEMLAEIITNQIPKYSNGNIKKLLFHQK

[3] = molecular target: Glucocorticoid receptor (Homo sapiens) (UniProt P04150); assay: GR-EFC Redistribution (AID 451; calls by dose curve; further: potency means the concentration at half of the fitted maximal effect); details: CHO-K1 GR-EFC translocation, beta-gal luminescence, 2 h
How it was run: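 Translocation of GR-ED fusion to nuclear EA restores b-gal, read by luminescence after 1 h room-temperature detection. Engineered CHO-K1 biosensor cells, 1,000/well, exposed 2 h at 37 C to titrations up to 46 uM final.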

[4] = molecular target: Mitogen-activated protein kinase 10 (Mus musculus) (UniProt Q61831); assay: JNK3 AlphaScreen Assay (AID 530; active means well fitted curve in either direction with a large enough effect, not every such curve was filed as active;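 further: kinase came from lysate of stimulated human HepG2 cells; signal reports phosphorylation of biotinylated GST-cJun 1-79 at Ser73 with 10 µM ATP; on the % scale 0 is the no-effect control and ±100 the full control effect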)
How it was run: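 Compound titrations were preincubated 15 minutes at room temperature with substrate, antibody and pre-activated JNK3-containing HepG2 lysate. Reactions were started with 10 uM ATP and stopped with EDTA-containing bead buffer for AlphaScreen detection.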

[5] = molecular target: 3',5'-cyclic-AMP phosphodiesterase 4B (Homo sapiens) (UniProt Q07343); assay: qHTS Assay for Inhibitors of PDE-IV (AID 607; active means well fitted activation curve with a large enough effect in the main read-out, with a control signal flat, not every such curve was filed as active; further: potency means the concentration at half of the fitted maximal effect)
3',5'-cyclic-AMP phosphodiesterase 4B (Homo sapiens), sequence (Q07343 whole entry, looked up): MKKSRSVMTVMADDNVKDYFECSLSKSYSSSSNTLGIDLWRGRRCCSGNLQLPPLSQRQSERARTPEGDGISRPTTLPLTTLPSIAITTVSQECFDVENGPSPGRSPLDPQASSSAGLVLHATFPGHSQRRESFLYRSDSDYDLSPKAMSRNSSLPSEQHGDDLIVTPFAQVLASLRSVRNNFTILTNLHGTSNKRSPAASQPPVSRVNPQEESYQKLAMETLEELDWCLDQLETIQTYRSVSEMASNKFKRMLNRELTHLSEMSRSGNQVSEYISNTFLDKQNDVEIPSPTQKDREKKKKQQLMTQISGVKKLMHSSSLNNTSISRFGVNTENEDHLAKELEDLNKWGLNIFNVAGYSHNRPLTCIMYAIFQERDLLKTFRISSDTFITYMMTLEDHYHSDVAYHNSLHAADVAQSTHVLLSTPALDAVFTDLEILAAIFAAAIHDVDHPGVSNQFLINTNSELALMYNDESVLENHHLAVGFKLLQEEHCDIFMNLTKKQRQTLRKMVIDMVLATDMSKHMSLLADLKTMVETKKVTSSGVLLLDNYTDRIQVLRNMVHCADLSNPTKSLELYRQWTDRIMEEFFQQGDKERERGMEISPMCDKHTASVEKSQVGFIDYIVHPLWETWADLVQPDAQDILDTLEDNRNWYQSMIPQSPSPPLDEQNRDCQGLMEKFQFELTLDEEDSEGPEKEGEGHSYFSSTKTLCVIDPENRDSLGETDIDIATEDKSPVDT
How it was run: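 Live HEK293 cells with a modified cyclic nucleotide-gated (CNG) channel report intracellular cAMP via membrane-potential dye fluorescence (ex 535/em 590 nm). Endogenous PDE-IV was targeted. Compounds were tested at up to 22.9 uM final; RO 20-1724 100 uM served as control.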

[6] = molecular target: Cytochrome P450 2C9 (Homo sapiens) (UniProt P11712); assay: qHTS Assay for Inhibitors and Substrates of Cytochrome P450 2C9 (AID 883); further: potency means the concentration at half of the fitted maximal effect; nearly all actives have a fitted effect of over 60% in size
Cytochrome P450 2C9 (Homo sapiens), sequence (P11712 whole entry, looked up): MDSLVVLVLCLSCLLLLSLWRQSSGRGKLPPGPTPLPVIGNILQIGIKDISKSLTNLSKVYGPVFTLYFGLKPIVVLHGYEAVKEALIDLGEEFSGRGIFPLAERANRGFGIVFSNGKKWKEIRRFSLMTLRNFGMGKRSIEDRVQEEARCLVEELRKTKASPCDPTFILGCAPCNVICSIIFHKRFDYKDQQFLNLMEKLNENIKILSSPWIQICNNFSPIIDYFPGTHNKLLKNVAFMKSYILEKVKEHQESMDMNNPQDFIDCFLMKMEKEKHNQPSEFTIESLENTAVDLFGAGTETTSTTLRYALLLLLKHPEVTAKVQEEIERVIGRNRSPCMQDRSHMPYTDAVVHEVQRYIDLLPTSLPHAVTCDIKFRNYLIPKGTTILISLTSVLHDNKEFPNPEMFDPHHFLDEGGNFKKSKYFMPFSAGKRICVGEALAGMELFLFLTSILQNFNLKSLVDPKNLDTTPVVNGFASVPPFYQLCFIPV
How it was run: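 Luminescent read-out of deoxyluciferin hydroxylation, normalized to 57uM sulphaphenazole (AC100). Reaction: 10nM enzyme, 100uM Luciferin-H (equal to KM), 25mM KPO4, 10 min compound preincubation, then 60 min with NADPH regeneration, both at 37C.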

[7] = molecular target: Cytochrome P450 2C19 (Homo sapiens) (UniProt P33261); assay: qHTS Assay for Inhibitors and Substrates of Cytochrome P450 2C19 (AID 899); further: potency means the concentration at half of the fitted maximal effect; nearly all actives have a fitted effect of over 60% in size
Cytochrome P450 2C19 (Homo sapiens), sequence (P33261 whole entry, looked up): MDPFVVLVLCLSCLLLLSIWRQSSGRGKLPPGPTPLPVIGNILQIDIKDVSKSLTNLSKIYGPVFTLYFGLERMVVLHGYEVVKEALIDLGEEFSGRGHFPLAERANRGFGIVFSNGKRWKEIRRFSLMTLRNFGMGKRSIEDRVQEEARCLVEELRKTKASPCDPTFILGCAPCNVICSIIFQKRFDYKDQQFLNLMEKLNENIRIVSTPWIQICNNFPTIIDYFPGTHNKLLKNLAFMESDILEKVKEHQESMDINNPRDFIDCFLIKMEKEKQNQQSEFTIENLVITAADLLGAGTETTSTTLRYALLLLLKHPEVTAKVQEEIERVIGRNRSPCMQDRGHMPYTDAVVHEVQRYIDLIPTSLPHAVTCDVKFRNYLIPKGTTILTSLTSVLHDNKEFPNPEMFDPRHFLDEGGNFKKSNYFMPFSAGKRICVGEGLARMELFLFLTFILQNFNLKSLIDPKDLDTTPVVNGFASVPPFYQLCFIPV
How it was run: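 Luminescence readout of luciferin formed from 10uM Luciferin-H EGE (KM level) by 5 nM CYP2C19 in 50mM KPO4. 60 min NADPH-driven reaction at 37C after 10 min compound preincubation; data scaled to 57uM ketoconazole inhibition.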

[8] = molecular target: DNA dC->dU-editing enzyme APOBEC-3G (Homo sapiens) (UniProt Q9HC16); assay: qHTS for inhibitors of Vif-A3G interactions: Validation (AID 588379); further: 0% is about no effect
DNA dC->dU-editing enzyme APOBEC-3G (Homo sapiens), sequence (Q9HC16 whole entry, looked up): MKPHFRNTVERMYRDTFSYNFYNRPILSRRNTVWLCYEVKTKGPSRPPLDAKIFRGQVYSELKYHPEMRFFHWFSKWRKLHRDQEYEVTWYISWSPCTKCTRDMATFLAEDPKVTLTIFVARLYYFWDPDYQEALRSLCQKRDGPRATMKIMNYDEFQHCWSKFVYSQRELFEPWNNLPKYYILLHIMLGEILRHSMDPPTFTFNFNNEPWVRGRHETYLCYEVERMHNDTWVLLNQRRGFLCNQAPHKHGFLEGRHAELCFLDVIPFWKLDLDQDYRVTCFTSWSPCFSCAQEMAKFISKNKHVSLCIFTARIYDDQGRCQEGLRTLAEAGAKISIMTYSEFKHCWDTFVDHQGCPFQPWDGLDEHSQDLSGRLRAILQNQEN
How it was run: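 HeLa cells stably expressing Vif and A3G-eYFP, 700 cells/well, incubated overnight at 37 deg C, then exposed to compound overnight at 37 deg C. Inhibition of Vif-mediated degradation read as increased yellow fluorescence (Ex 488/Em 500-530) by laser-scanning cytometry.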

[9] = test system: Zika virus NS2B-NS3 protease; assay: Primary screen GU AMC qHTS for Zika virus inhibitors (AID 1347154);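 further: 0% = no-inhibitor control and -100% = no-enzyme control; nearly all actives have a fitted effect of over 70% in size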
How it was run: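 Fluorogenic AMC-substrate cleavage by noncovalent NS2B-NS3 protease complex (25 nM, pH 8.0 Tris buffer with Tween 20) followed for 15 minutes at room temperature (~20% conversion). Percent inhibition from ex340/em450 signal change, fitted by 4-parameter Hill equation.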

[10] = Primary qHTS for small molecule stabilizers of the endoplasmic reticulum resident proteome: Secreted ER Calcium Modulated Protein (SERCaMP) assay (AID 1508630); further: on the % scale 0 is the no-effect control and ±100 the full control effect
How it was run: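 GLuc-SERCaMP-expressing SH-SY5Y cells, pretreated 16 h with compound, are challenged with thapsigargin to empty ER calcium stores; after 4 h, coelenterazine is added directly to the medium and luminescence is imaged.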

[11] = molecular target: Cytochrome P450 3A4 (Homo sapiens) (UniProt P08684); assay: qHTS Assay for Inhibitors and Substrates of Cytochrome P450 3A4 (AID 884); further: potency means the concentration at half of the fitted maximal effect; nearly all actives have a fitted effect of over 50% in size
Cytochrome P450 3A4 (Homo sapiens), sequence (P08684 whole entry, looked up): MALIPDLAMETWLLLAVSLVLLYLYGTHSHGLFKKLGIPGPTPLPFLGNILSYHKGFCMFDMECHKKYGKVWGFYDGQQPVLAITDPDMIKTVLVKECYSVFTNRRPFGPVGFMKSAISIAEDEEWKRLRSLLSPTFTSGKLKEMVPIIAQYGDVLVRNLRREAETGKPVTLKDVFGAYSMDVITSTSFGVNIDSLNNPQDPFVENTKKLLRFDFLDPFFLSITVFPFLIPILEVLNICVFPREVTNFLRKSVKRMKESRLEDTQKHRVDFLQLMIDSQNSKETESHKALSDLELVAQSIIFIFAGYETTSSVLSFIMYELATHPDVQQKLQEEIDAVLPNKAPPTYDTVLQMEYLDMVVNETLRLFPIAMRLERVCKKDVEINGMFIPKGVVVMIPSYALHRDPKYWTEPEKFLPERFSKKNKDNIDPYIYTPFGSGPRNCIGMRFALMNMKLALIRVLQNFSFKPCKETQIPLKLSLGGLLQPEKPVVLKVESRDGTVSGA
How it was run: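 20 nM human CYP3A4 with 25 uM Luciferin-PPXE (at KM) in 200 mM KPO4, preincubated 10 min with compound; NADPH regeneration started a 60 min RT reaction. Luciferin detected by luminescence, normalized to 57 uM ketoconazole as full inhibition.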

[12] = molecular target: Cytochrome P450 3A4 (Homo sapiens) (UniProt P08684); assay: qHTS Assay for Activators of Cytochrome P450 3A4 (AID 885); further: nearly all actives have a fitted effect of over 65% in size
How it was run: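 Quantitative HTS format: compounds preincubated with 20nM human CYP3A4 and Luciferin-PPXE substrate at KM, reaction started by NADPH regeneration, stopped after 60 min, luciferase luminescence read 20 min later.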

[13] = Stat Signaling Pathway (AID 446; active means well fitted curve in either direction with a large enough effect, not every such curve was filed as active;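 further: ME-180 cervical cancer cells given 40 pM IL-6 alongside compound; SIE-controlled beta-lactamase reporter measured as 460/530 nm FRET emission ratio; on the % scale 0 is the no-effect control and ±100 the full control effect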); details: ME-180 (cervical carcinoma) SIE beta-lactamase reporter, IL-6 stimulated, 5 h; at 17.2 µM (top of the series)
How it was run: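 IL-6/STAT signaling read in ME-180 cells via an SIE beta-lactamase reporter. Stimulus was 40 pM IL-6 (its AC50) for 5 hrs, so both activation and inhibition register.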

[14] = molecular target: Ubiquitin carboxyl-terminal hydrolase 1 (Homo sapiens) (UniProt O94782); assay: Inhibitors of USP1/UAF1: Pilot qHTS (AID 504865);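 further: rhodamine fluorescence freed from ubiquitin-rhodamine substrate followed over time; top concentration of the series differs between compounds; on the % scale 0 is the no-effect control and ±100 the full control effect; nearly all actives have a fitted effect of over 35% in size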
Ubiquitin carboxyl-terminal hydrolase 1 (Homo sapiens), sequence (O94782 whole entry, looked up): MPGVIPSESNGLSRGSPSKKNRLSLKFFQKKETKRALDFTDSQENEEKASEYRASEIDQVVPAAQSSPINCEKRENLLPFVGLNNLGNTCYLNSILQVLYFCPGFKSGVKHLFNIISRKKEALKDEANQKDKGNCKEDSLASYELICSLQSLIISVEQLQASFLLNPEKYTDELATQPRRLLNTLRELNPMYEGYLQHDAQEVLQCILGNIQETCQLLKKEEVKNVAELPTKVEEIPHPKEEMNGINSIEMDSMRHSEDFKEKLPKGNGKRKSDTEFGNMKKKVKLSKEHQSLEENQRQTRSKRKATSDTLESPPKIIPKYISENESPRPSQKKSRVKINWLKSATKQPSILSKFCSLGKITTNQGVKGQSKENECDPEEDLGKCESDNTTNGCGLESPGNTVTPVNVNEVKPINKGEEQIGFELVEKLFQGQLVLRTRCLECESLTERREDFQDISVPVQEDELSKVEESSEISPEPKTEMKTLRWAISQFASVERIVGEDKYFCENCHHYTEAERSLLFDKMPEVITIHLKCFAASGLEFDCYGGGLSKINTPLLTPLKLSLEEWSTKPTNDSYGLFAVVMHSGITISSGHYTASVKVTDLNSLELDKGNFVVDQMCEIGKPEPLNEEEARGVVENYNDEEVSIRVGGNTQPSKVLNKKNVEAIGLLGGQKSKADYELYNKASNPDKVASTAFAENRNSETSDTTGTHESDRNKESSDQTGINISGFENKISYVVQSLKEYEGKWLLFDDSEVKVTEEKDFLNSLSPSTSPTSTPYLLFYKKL
How it was run: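 Deubiquitinase activity followed as kinetic rhodamine fluorescence release from 150 nM Ub-Rho. 1 nM USP1/UAF1 with compound, after 15 min room-temperature preincubation, in HEPES pH 7.8 buffer containing TCEP, EDTA, BSA and Tween-20.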

CSc1nc(NC2CCCC2)c([N+](=O)[O-])c(NC2CCCC2)n1
active: Potency [1] 3.98 µM | Potency [6] 2 µM | Potency [7] 5.01 µM
inactive: Potency [2] > 46 µM | Potency [3] > 46 µM | Potency [4] | Potency [5] | Potency [8] | Potency [9] | Potency [10]

NCCCCCCCCCCNS(=O)(=O)c1cccc2c(Cl)cccc12
active: Potency [1] 15.8 µM | Potency [6] 0.0501 µM | Potency [11] 2.51 µM | Potency [7] 0.0794 µM
inactive: Potency [2] > 46 µM | Potency [3] > 46 µM | Potency [4] | Potency [12] | Potency [8] | Potency [9] | Potency [10]

C#CCCCCCCCCCCCCCCCC(=O)O
inactive: Potency [2] > 46 µM | Potency [5] | Potency [8] | Potency [9] | Potency [10]
active: Potency [1] 6.31 µM

CC[C@@H](C)[C@H]1O[C@]2(CC[C@@H]1C)C[C@@H]1C[C@H](C/C=C(/C)[C@H](O[C@@H]3C[C@H](OC)[C@H](O[C@@H]4C[C@H](OC)[C@@H](O)[C@H](C)O4)[C@H](C)O3)[C@@H](C)/C=C\C=C3CO[C@@H]4[C@H](O)C(C)=C[C@@H](C(=O)O1)[C@]34O)O2 (tested in a mixture with another compound)
inactive: Potency [1] | Potency [2] > 46 µM | Potency [3] > 46 µM | Potency [5] | Potency [8] | Potency [9] | Potency [10]

CCc1cc2c(c(CC)n1)CCC(=O)N2Cc1ccc(-c2ccccc2-c2nn[nH]n2)cc1
inactive: Potency [1] | Potency [2] > 46 µM | Potency [3] > 46 µM | Potency [4] | Potency [12] | Potency [8] | Potency [9] | Potency [10]
active: Potency [7] 5.01 µM

Cc1noc(NS(=O)(=O)c2cccc3c(N(C)C)cccc23)c1C
active: Potency [6] 0.631 µM
inactive: Potency [1] | Potency [3] > 46 µM | Potency [4] | Potency [5] | Potency [12] | Potency [8] | Potency [9] | Potency [10]

CCCCC[C@H](O)/C=C/[C@@H]1[C@@H](CCCCCCC(=O)O)[C@@H](O)C[C@H]1O
inactive: activity, negative = inhibition [13] 2.03% | Potency [2] > 20.6 µM | activity change, negative = inhibition [9] 8.46% [at 6.83 µM] | activity change, negative = inhibition [10] -7.27% [at 3.88 µM]

CCCn1c(=O)c2[nH]c(-c3ccccc3)nc2n(CCC)c1=O
active: Potency [1] 0.0794 µM | Potency [5] 0.379 µM
inactive: Potency [4] | Potency [12] | Potency [14] | Potency [8] | Potency [9] | Potency [10]

CC[N+](CC)(CC)CCOc1ccc(/C=C\c2ccccc2)cc1
active: Potency [1] 31.6 µM
inactive: Potency [3] > 46 µM | Potency [4] | Potency [5] | Potency [8] | Potency [9] | Potency [10]

O=C(NCCN1CCCCC1)c1ccc(I)cc1
inactive: Potency [2] > 46 µM | Potency [3] > 46 µM | Potency [4] | Potency [5] | Potency [14] | Potency [8] | Potency [9] | Potency [10]
